In the assay the target is GABARAPL2, P60520. The assay can be described thus: median log2 fold change of GCK-ALFA target abundance (FLAG IP / Myc IP barcode read proportion) (log2 ratio); each designed protein is fused to an ALFA-tag nanobody in HEK293 cells to bring the named protein to FLAG-tagged glucokinase (GCK); Myc marks an untargeted standard; higher = target protein stabilised (more abundant). Conditions: target protein: 3xFLAG-MCP-GCK-ALFA reporter; HEK293 landing pad (RPLP). The method in brief:
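Binders fused to an ALFA nanobody were recombined as a library into HEK293 landing-pad cells, which were induced with 2 μg mL^−1 doxycycline and then transfected to express a FLAG-tagged target and a Myc-tagged standard. After 48 h, circular RNA barcodes recovered by anti-FLAG and anti-Myc immunoprecipitation of lysates were reverse transcribed, amplified and sequenced. Each binder's target abundance is the median log2 ratio of FLAG to Myc barcode read proportions, from barcodes present at ≥10^−7 in both replicates, binders carrying ≥3 barcodes per replicate, a 10^−6 pseudocount and pooled replicates.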

Chain of GABARAPL2, P60520 (P60520 whole entry, the tested form may be a part): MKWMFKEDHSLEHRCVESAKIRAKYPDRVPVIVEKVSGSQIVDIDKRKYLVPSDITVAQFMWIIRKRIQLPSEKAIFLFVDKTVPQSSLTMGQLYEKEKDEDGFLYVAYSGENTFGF

B1: GBRAPL2_151_7307 (protein)
chain: SRKEEAIRLLEEAARTAEEAVEALPESKELEKTELELLAGGLDALAILVEEEDDEEKVRELVKEGAELTEDAARLARELGLEEQARRLEELSRRLKELAE
As for B1, the “median log2 fold change” value is -0.403.

B2: GBRAPL2_175_7327 (protein)
chain: SEMEELIKRLVELLLRLAEKLDGLASDLLLAAAALLEEEGVDAAKRAAELVKEAAKEIKDNPKLKAAAEELARALKLIAEGAPPEEVKKELEKAEKLLEE
Consider B2, for which the “median log2 fold change” value came out at 0.118.

B3: GBRAPL2_151_7306 (protein)
chain: SKKEKAIELLKEAAKTAEEAVKKLSEEQELEKTELELIAGGLEALAILVEETDDEEKIKKLVKEAAELVEDAAKLAEELGLEEEAKKLKELAKELKKLAE
B3: the “median log2 fold change” value stood at 0.123.

B4: GBRAPL2_151_7324 (protein)
chain: SELEKLLKELKKLLEELEKLVKEASEKYPEYSIELETLAGGAEADILLAEEAKNDEEKRKYLKRAAELIADAAKLIAEITGDERAKKLAEEAKKILKELE
Turning to B4, the “median log2 fold change” value worked out at 0.242.

B5: GBRAPL2_151_7325 (protein)
chain: SELDELLKKLKELLERLEKLVKEAAKEKPEYETTLETLVGGAEADLLLAEEAENDEEKRRHLKEAAELIRDAAEEIAKITGKEEAKKLAEEAKKLLKELE
For the molecule B5, the “median log2 fold change” value was 0.129.

B6: GBRAPL2_151_7314 (protein)
chain: SWKEEALKALEKGAKAIEEFAKSLPEEHELERTEAELLAGGMEAYRALIEETDDEEEIKRLLKEAAELVKDAAEIAKELGFEKEAKELEKIAKELEKLAK
Turning to B6, the “median log2 fold change” value was found to be 0.164.

B7: GBRAPL2_151_7320 (protein)
chain: EELEELERRARELLEELEELVKELEEKKPEHSTEVETLVGGAEADLLLAEEAEDPEEKRRFLLEAAKLIRDAFELIAKILGSERAKELAEEAKELAKELE
For B7, the “median log2 fold change” value came to 0.183.

B8: GBRAPL2_175_7332 (protein)
chain: SAREELVKRLAELALRLAEKADDETEDLLLAAAALLEEGGEENLKRAAELIKEAAKEIKDDERLKKAAAELAEAAELLIAGEDVEKAEEELRKAEELLEK
As for B8, the “median log2 fold change” value turned out to be 0.136.

B9: GBRAPL2_175_7337 (protein)
chain: SLEDEVLEALIEALELLSEKADDEVSDLLDAAMALLETDGRAALPRVAELLKKASEEAKDNPELSALLEELAAAAKEFAEGGDLEEILKKAKEIIKKIKA
B9: the “median log2 fold change” value is 0.0611.

B10: GBRAPL2_175_7333 (protein)
chain: SARQELVKRIRDLLLKLAEKADDETQDLLLAAAALLEEGGEENLKRALELVKEAAKEEKNDATLQQAAAELAAALALLIEGKPVEEAQKEIDAAAKLLAK
Regarding B10, the “median log2 fold change” value is 0.119.

B11: GBRAPL2_151_7312 (protein)
chain: SLKEKAVEKLKEAAELVEEAAKALPESQELERTELELIAGGMDADAILIEETEDEEEIKKIIKESAERVEDAAKIAKKLGLEELAKKLEEKAKELKKLAE
B11: the “median log2 fold change” value was 0.307.

B12: GBRAPL2_151_7315 (protein)
chain: SWKEEALKALEEAAEAIEEAAKKLPPEHELERTELELLAGGMDAYKALIEETDDEEEIKRLLKEAAELVKEAAEIMKKLGFEEEAKKLEKIAKELEKLAK
As to B12, the “median log2 fold change” value is -0.126.

B13: GBRAPL2_175_7329 (protein)
chain: SERDELIKRLAELLEKLAEEVDGEASDLLLAAAALLEEEGIEAAKRVAELLKEAAKEIEGNEKLKKAAEALAEAAKLLAEGAPAEEVQKKLEEAEKLLKE
Regarding B13, the “median log2 fold change” value turned out to be 0.194.

B14: GBRAPL2_175_7331 (protein)
chain: SATEEALKRIAELLERLAERLDGEASDLLLAAAALVEQQGVAAAARAAELVKEAAKLVADDPRLRAALEELAAALKLLAAGAAVEEVQAEIDRAEALLEA
Take B14: the “median log2 fold change” value was found to be 0.0704.

B15: GBRAPL2_175_7330 (protein)
chain: SALEELLKRLAELLEELAEKLDDEASDLLLAAAALIEQDGVAAAKRAAELVKEAAKKVKDNPKLQAALEELAAALELIAAGKAPEEVKAELEKAEALLKE
With B15, the “median log2 fold change” value was 0.207.

B16: GBRAPL2_151_7313 (protein)
chain: GWKEEALKALKEAAEAIEKAAEALPPEHELERTELELLAGGMDAYRALVEETDDREEIKRLLKDAAELVKDAAEIMEKLGKEEAAKKLKKIAEKLKKLAE
As to B16, the “median log2 fold change” value is -0.0822.

B17: GBRAPL2_151_7317 (protein)
chain: SELEKLLKELKALAEELWKLAEELAKKDPSVATEVETLVGGVEADIILAEEEEDPEEKRKHLLEAAKLAKDAAELIAEVLKSEKAKKLAEKAKKLAEKLK
Take B17: the “median log2 fold change” value worked out at 0.0623.

B18: GBRAPL2_151_7323 (protein)
chain: SELEKLLKEAKKLLKKLEKLVKEAAKKDPKYETELETLVGGAEADLILAEEAKNDEEKREHLKRAAELIADAAELIAKITGSEEAKKLAEEAKELLKKLE
Turning to B18, the “median log2 fold change” value came to 0.39.

B19: GBRAPL2_175_7339 (protein)
chain: AAYEKLLAEIIELLLEIAEKANDEVSDLLEAAAAVLETDGLAGAERAARLVKEAAEEAKDNPQLQEALKLIAEALKALAAGAAPEEVKKLLDKAKEVLKK
Take B19: the “median log2 fold change” value was 0.22.

B20: GBRAPL2_175_7334 (protein)
chain: SALDELLARLAALLDELSERADDETADLLDAAMALLELEGAAAAARVAELLREAAELAADNPRLRAALEELARAAALIAEGAAPEEVQAELDRAAALLAE
Turning to B20, the “median log2 fold change” value amounted to 0.086.

B21: GBRAPL2_175_7336 (protein)
chain: SLKDEVLAALIEALELLAEKANDEVQDLLEAAMALLEVDGESALPQVAKLLEEAAKEAKDNPELQKLLKELAAAAKEAAEGGDLEEILARAQAIIKEIKA
As to B21, the “median log2 fold change” value is 0.166.

B22: GBRAPL2_151_7310 (protein)
chain: ELKEKVVKALKEAAKALEELAELLSPEHELEKTEIELIAGGMDAYAALVEETEDEEKIKEITKEAAELVEDAAKIAKELGLEEQAKKLEEIAKKLKELAA
Turning to B22, the “median log2 fold change” value stood at 0.111.

B23: GBRAPL2_151_7321 (protein)
chain: SELEKLKKEAEKLLEELEKLVKELEKKKPEKSTEVETLLGGAEADLILAEEAEDPEEKRRFLLEAAELLADAFKLIAKVLGSEKAKKLAKEAEELAKKLA
On to B23, for which the “median log2 fold change” value was found to be 0.168.

B24: GBRAPL2_151_7311 (protein)
chain: DLKEKAVKALEEAAKALEELAEKLSEEQELEKTEIELLAGGMDAYAILVEETEDEEEIKRIVKDAAELVEDAAKIAKELGLEEDAKKLKEIAKKLKELAK
Regarding B24, the “median log2 fold change” value is -0.0443.

B25: GBRAPL2_151_7316 (protein)
chain: EWKEEALKALEEGAKAVEEFAKSLPESEELERTELELLAGGLDAYKALIEETDDEEEIRRLLKEAAELVEDAAEIAKKLGREEAAKKLEKIAKKLKELAE
For B25, the “median log2 fold change” value stood at 0.266.

B26: GBRAPL2_151_7326 (protein)
chain: SELERLLEKLKELLEKLEKLVEEAAKKDPSHEIELETLVGGAEADLLLAEEAPNDEEKRRFLKEAAELIKDAAELIAKITGSEEAKKLAEEAREILKELE
Regarding B26, the “median log2 fold change” value came to 0.164.

B27: GBRAPL2_151_7319 (protein)
chain: GELEELEKKLKELIKKLEKLLEKLKKEKPEYETEVSTLLGGAEADLLLAEEAEDPEEKRRFLAEAAELAADAFKLIAEVLGSEEAKKLAEEAKKLLEKLK
Take B27: the “median log2 fold change” value was 0.141.

B28: GBRAPL2_175_7335 (protein)
chain: SKKEEAIKKLIEALELLAEKANDEVQDLLEAAAAVLELDGESGIEQAAKIVKQAAKDAKDNPELQKLLKELAKALKLLAEGGDIEEVIKKAEKIIKELKK
B28: the “median log2 fold change” value was found to be 0.0436.

B29: GBRAPL2_151_7308 (protein)
chain: SEKEKAIELLKKAAEAAEEAIKALSEDQELEKTEFELIAGGLEALAILIEEEDDEEKIKELVKRGAELVKDAAELAKKLGLEEQAKKLKEIAKELEKLSK
For the molecule B29, the “median log2 fold change” value was determined as 0.202.

B30: GBRAPL2_175_7338 (protein)
chain: AARAALLARIIELLDELAERADDEVADLLDAAAAVLEEEGEAGAERAARLVAEAAREAADDPRLRAALEAVAAALAALAAGAAPAEVQALLDEAEAILAE
As to B30, the “median log2 fold change” value was -0.358.

B31: GBRAPL2_151_7318 (protein)
chain: EELEELLKRLKKLAEKLAKLAEELAKEDPEHATEVETLVGGVEADIILAEEEEDEEEKRRHLLRAAELAADAAKLIAEVLKKEEAKKLAEEAKELAEKLK
In the case of B31, the “median log2 fold change” value turned out to be 0.242.

B32: GBRAPL2_151_7309 (protein)
chain: KLKEEVIEALERAAEAVEKAAEKLSPEQELERTELELIAGGMEAYAALVEETEDEEKIKEITRRAAEMVRDAAEIAKELGLEEEAKELEEIAKELEELAA
Regarding B32, the “median log2 fold change” value was 0.0437.

The values above are taken from the supplement of paper PMC12632987.
